Inconclusive results are not listed. Activity calls are given as the source filed them. Rule for the calls, unless noted: active = hit-call score of the fitted dose curve at least 0.9, where 1 is the maximum; inactive = score below 0.9.

Assay [1] in a line: ATG_PXRE_CIS: Attagene CIS-FACTORIAL HepG2 Assay for human Pregnane X Receptor Element (PXRE) (AID 2282957). As to conditions: HepG2 Attagene CIS-FACTORIAL PXRE reporter, mRNA; actives raise or lower the signal. The method in brief:
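HepG2 cells transiently transfected with cis-regulated multiple reporter transcription units; endogenous factor activity measured as reporter mRNA 24 h after dosing. RT-PCR, fluorescent primer extension, HpaI digestion, capillary electrophoresis; bidirectional fit versus DMSO baseline.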

Assay [2] is described as follows: ATG_PPRE_CIS: Attagene CIS-FACTORIAL HepG2 Assay for human Peroxisome Proliferator-activated Response Element (PPRE) (AID 2282958). As to conditions: HepG2 PPRE cis-element reporter, Attagene transcription factor profiling; actives raise or lower the signal. The method in brief: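 HepG2, transient MRTU transfection (cis promoter elements, endogenous TFs). 24 h dosing. RNA → oligo(dT) RT → PCR → 6-FAM primer extension → HpaI digest → CE. Bidirectional fit vs DMSO.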

The nature of assay [3]: ATG_RORE_CIS: Attagene CIS-FACTORIAL HepG2 Assay for human RAR-related Orphan Receptor Element (RORE) (AID 2282959). To be noted: HepG2 Attagene cis-factorial RORE reporter, mRNA; actives raise or lower the signal. In a few lines: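 Transient MRTU transfection of human HepG2 liver cells (FuGene 6); 24 h compound exposure; TriZol RNA, oligo(dT) RT, PCR, FAM labeling, HpaI cut, CE fragment analysis. DMSO = negative control/baseline.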

Assay [4] is described as follows: ATG_Sox_CIS: Attagene CIS-FACTORIAL HepG2 Assay for human SRY-box transcription factor (SOX) (AID 2282960). As to conditions: HepG2 Attagene cis-factorial SOX reporter, mRNA; actives raise or lower the signal. In a few lines:
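Endogenous factor activity in human liver HepG2 cells carrying transfected cis-regulated reporter units. RNA taken 24 h post-dose, reverse-transcribed, PCR-amplified and sized by capillary electrophoresis. Gain or loss of signal fitted relative to DMSO.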

For assay [5], the target named is Transcription factor Sp1 (Homo sapiens) (UniProt P08047). The assay is described as follows: ATG_Sp1_CIS: Attagene CIS-FACTORIAL HepG2 Assay for human Specificity Protein 1 (Sp1) (AID 2282961). As to conditions: HepG2 Sp1 cis-reporter transcription, actives raise or lower the signal. The method in brief: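 Transient MRTU-transfected HepG2, 24 h compound exposure. Total RNA → oligo(dT) RT → PCR of reporter → 6-FAM primer extension → HpaI digest → CE. Endpoint fitted both directions vs DMSO.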

The nature of assay [6]: ATG_SREBP_CIS: Attagene CIS-FACTORIAL HepG2 Assay for human Sterol Regulatory Element Binding (SREBP) (AID 2282962). To be noted: HepG2 Attagene cis-factorial SREBP reporter, mRNA; actives raise or lower the signal. In a few lines:
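Transfected HepG2 (cis-regulated reporter library, endogenous TFs) → compound 24 h → total RNA → oligo(dT) RT → reporter-specific PCR → FAM primer extension, HpaI cut → CE fluorescence. Fit bidirectional vs DMSO.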

In assay [7] the target is Signal transducer and activator of transcription 3 (Homo sapiens) (UniProt P40763). The assay is described as follows: ATG_STAT3_CIS: Attagene CIS-FACTORIAL HepG2 Assay for human Signal Transducer and Activator of Transcription 3 (STAT3) (AID 2282963). As to conditions: HepG2, Attagene cis-factorial STAT3 reporter transcription; actives raise or lower the signal. The method in brief: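 HepG2 cells transiently transfected with multiple cis-element-driven reporter units report endogenous transcription factor activity. After 24 h compound exposure, reporter mRNA is measured by RT-PCR, 6-FAM labelling, HpaI digestion and capillary electrophoresis. Fitted bidirectionally versus DMSO.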

Assay [8] can be described thus: ATG_TA_CIS: Attagene CIS-FACTORIAL HepG2 Assay for human TA Basal Promoter (AID 2282964). To be noted: HepG2 Attagene CIS-factorial TA basal promoter reporter; actives raise or lower the signal. In a few lines:
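Read-out: fluorescent reporter-transcript fragments resolved by capillary electrophoresis after RT-PCR and HpaI digestion. Source: HepG2 cells carrying transiently transfected multi-reporter cis constructs, treated 24 h. Endpoint fitted bidirectionally relative to DMSO.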

Assay [9] can be described thus: ATG_TCF_b_cat_CIS: Attagene CIS-FACTORIAL HepG2 Assay for human T-Cell-Factor with beta-catenin (TCF/b-cat) (AID 2282965). As to conditions: HepG2 TCF/beta-catenin cis-reporter transcription, actives raise or lower the signal. In a few lines: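 HepG2, transient MRTU transfection, cis-element-driven reporters (endogenous TFs). 24 h compound exposure. Readout: reporter mRNA by RT-PCR + 6-FAM primer extension, HpaI digest, capillary electrophoresis. Gain/loss fit vs DMSO baseline.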

Assay [10] can be described thus: ATG_TAL_CIS: Attagene CIS-FACTORIAL HepG2 Assay for human TAL Basal Promoter (AID 2282966).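 Note: background control endpoint measuring basal TAL promoter reporter mRNA not a specific factor.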 As to conditions: HepG2 Attagene cis-factorial TAL promoter reporter; actives raise or lower the signal. The method in brief:
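HepG2 cells were transiently transfected with promoter-driven multiplexed reporter units and dosed for 24 h. Reporter mRNA was measured by RT-PCR with capillary electrophoresis fluorescence; bidirectional fits used DMSO as baseline, serving as a background control.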

Assay [11] is described as follows: ATG_TGFb_CIS: Attagene CIS-FACTORIAL HepG2 Assay for human Transforming Growth Factor (TGF) (AID 2282967). To be noted: HepG2 Attagene CIS TGFb reporter, mRNA transcription; actives raise or lower the signal. The method in brief: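 Transient MRTU transfection of HepG2 (FuGene 6). Dose 24 h. TriZol RNA, oligo(dT) RT, PCR, 6-FAM primer extension, HpaI cut, CE. Bidirectional fit, DMSO = baseline.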

Assay [12] in a line: ATG_VDRE_CIS: Attagene CIS-FACTORIAL HepG2 Assay for human Vitamin D Receptor Element (VDRE) (AID 2282968). To be noted: HepG2 VDRE cis-reporter transcription, actives raise or lower the signal. In a few lines:
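Transiently transfected HepG2 cells carrying cis-regulated reporter transcription units were exposed for 24 h. Reporter mRNA was measured by RT-PCR with fluorescent labelling and capillary electrophoresis, and fitted in both directions against DMSO.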

For assay [13], the target named is Steroid hormone receptor ERR1 (Homo sapiens) (UniProt P11474). The assay can be described thus: ATG_ERRa_TRANS: Attagene TRANS-FACTORIAL HepG2 Assay for human Estrogen-Related Receptor alpha (ERRa) (AID 2282971; active = hit-call score of the fitted dose curve at least 0.9, where 1 is the maximum). To be noted: HepG2 Attagene TRANS reporter, ERRa transactivation. The method in brief: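 HepG2 cells transiently transfected with multiplexed GAL4-UAS reporter units reading chimeric ERRa-Gal4 activity; 24 h compound exposure. Reporter mRNA measured by RT-PCR, 6-FAM labelling, HpaI digest and capillary electrophoresis; gain of signal fitted versus DMSO baseline.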

Assay [14] deals with X-box-binding protein 1 (Homo sapiens) (UniProt P17861). The assay is described as follows: ATG_Xbp1_CIS: Attagene CIS-FACTORIAL HepG2 Assay for human X-box Binding Protein 1 (XBP1) (AID 2282972). To be noted: HepG2 XBP1 cis-element reporter, Attagene multiplex; actives raise or lower the signal. In a few lines:
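HepG2, transient MRTU transfection (cis-promoter driven), 24 h compound exposure. Total RNA → oligo(dT) RT → PCR → 6-FAM labeling → HpaI cut → CE. Bidirectional fit vs DMSO.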

The nature of assay [15]: ATG_M_19_TRANS: Attagene TRANS-FACTORIAL HepG2 Assay for M19 Transcription Factor (Internal Marker) (AID 2282974; active = hit-call score of the fitted dose curve at least 0.9, where 1 is the maximum). To be noted: HepG2 Attagene TRANS-FACTORIAL M19 internal marker reporter. The method in brief: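 Fluorescence of 6-FAM-labelled reporter cDNA fragments, separated by capillary electrophoresis, served as the readout. These derived from HepG2 cells carrying transfected GAL4-UAS reporter units after 24 h dosing, with DMSO as negative control.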

The nature of assay [16]: ATG_GAL4_TRANS: Attagene TRANS-FACTORIAL HepG2 Assay for GAL4 (Internal Marker) (AID 2282976; active = hit-call score of the fitted dose curve at least 0.9, where 1 is the maximum). As to conditions: HepG2 Attagene TRANS GAL4 internal marker reporter. In a few lines: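 HepG2 cells transiently transfected with multiplexed GAL4-UAS reporter constructs were dosed for 24 h. Reporter mRNA was measured by RT-PCR, 6-FAM primer extension, HpaI digestion and capillary electrophoresis, and gain of signal was fitted relative to DMSO.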

Assay [17] concerns the target Glucocorticoid receptor (Homo sapiens) (UniProt P04150). The assay is described as follows: ATG_GR_TRANS: Attagene TRANS-FACTORIAL HepG2 Assay for human Glucocorticoid Receptor (GR) (AID 2282978; active = hit-call score of the fitted dose curve at least 0.9, where 1 is the maximum;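 note: activators score as hits since higher reporter transcript over DMSO is fitted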). To be noted: HepG2 Attagene TRANS GR reporter, mRNA transcription. The method in brief: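 Fluorescent capillary-electrophoresis quantitation of reporter mRNA is the readout, taken 24 h after dosing human HepG2 cells carrying transiently transfected GAL4-UAS reporter units activated by chimeric NR-GAL4 fusions; activity scored as induction over DMSO.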

The target in assay [18] is Estrogen receptor (Homo sapiens) (UniProt P03372). The assay is described as follows: ATG_ERa_TRANS: Attagene TRANS-FACTORIAL HepG2 Assay for human Estrogen Receptor alpha (ERa) (AID 2282970; active = hit-call score of the fitted dose curve at least 0.9, where 1 is the maximum). To be noted: HepG2 Attagene TRANS ERa GAL4 reporter, mRNA. The method in brief: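 HepG2 cells transiently transfected with multiplexed GAL4-UAS reporter units; ERa activity read via exogenous chimeric NR-Gal4 protein. After 24 hour compound exposure, reporter mRNA measured by RT-PCR with 6-FAM labelling and capillary electrophoresis; gain-of-signal fitted relative to DMSO.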

The target in assay [19] is Estrogen-related receptor gamma (Homo sapiens) (UniProt P62508). The assay is described as follows: ATG_ERRg_TRANS: Attagene TRANS-FACTORIAL HepG2 Assay for human Estrogen-Related Receptor gamma (ERRg) (AID 2282977; active = hit-call score of the fitted dose curve at least 0.9, where 1 is the maximum;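 note: hits increase reporter signal over DMSO so potencies reflect activators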). To be noted: HepG2 Attagene TRANS reporter, ERRg transactivation. In a few lines: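 Transfect HepG2 with multiple GAL4-UAS reporter transcription units; dose chemicals 24 h; isolate RNA, reverse-transcribe with oligo(dT), PCR-amplify, label with 6-FAM, digest with HpaI; size fragments by capillary electrophoresis. DMSO serves as negative control.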

Assay [20] addresses Nuclear receptor subfamily 1 group I member 3 (Homo sapiens) (UniProt Q14994). The assay is described as follows: ATG_CAR_TRANS: Attagene TRANS-FACTORIAL HepG2 Assay for human Constitutive Androstane Receptor (CAR) (AID 2282969; active = hit-call score of the fitted dose curve at least 0.9, where 1 is the maximum;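 note: activators raise reporter mRNA above DMSO so AC50 marks induction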). As to conditions: HepG2 Attagene TRANS-FACTORIAL CAR reporter. The method in brief: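 HepG2 cells transiently transfected with GAL4-UAS reporter units; TRANS format reads activity of exogenous chimeric NR-Gal4 protein. After 24 h dosing, reporter mRNA quantified by RT-PCR, 6-FAM labelling and capillary electrophoresis; gain of signal fitted against DMSO.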

Chain of Transcription factor Sp1 (Homo sapiens) (P08047 whole entry, looked up): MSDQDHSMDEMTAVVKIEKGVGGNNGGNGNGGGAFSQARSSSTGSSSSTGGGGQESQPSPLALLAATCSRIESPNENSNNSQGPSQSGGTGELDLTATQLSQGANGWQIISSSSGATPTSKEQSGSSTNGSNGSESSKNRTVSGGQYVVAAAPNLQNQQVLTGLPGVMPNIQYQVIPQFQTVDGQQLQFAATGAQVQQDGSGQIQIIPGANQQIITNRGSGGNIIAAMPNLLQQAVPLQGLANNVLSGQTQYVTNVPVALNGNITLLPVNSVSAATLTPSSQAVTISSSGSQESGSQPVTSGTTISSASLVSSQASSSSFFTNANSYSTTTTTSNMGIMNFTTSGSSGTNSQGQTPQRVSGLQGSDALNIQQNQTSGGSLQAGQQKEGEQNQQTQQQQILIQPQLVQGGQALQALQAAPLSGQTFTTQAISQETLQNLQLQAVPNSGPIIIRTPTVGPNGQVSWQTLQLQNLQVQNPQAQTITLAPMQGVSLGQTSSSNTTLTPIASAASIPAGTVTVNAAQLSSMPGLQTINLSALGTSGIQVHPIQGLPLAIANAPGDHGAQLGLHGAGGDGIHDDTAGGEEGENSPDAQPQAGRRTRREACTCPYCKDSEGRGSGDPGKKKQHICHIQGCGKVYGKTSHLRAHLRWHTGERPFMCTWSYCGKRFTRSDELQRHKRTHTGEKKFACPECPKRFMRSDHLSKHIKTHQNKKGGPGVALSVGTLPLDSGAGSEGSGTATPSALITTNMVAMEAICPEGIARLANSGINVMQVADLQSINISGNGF
Chain of Signal transducer and activator of transcription 3 (Homo sapiens) (P40763 whole entry, looked up): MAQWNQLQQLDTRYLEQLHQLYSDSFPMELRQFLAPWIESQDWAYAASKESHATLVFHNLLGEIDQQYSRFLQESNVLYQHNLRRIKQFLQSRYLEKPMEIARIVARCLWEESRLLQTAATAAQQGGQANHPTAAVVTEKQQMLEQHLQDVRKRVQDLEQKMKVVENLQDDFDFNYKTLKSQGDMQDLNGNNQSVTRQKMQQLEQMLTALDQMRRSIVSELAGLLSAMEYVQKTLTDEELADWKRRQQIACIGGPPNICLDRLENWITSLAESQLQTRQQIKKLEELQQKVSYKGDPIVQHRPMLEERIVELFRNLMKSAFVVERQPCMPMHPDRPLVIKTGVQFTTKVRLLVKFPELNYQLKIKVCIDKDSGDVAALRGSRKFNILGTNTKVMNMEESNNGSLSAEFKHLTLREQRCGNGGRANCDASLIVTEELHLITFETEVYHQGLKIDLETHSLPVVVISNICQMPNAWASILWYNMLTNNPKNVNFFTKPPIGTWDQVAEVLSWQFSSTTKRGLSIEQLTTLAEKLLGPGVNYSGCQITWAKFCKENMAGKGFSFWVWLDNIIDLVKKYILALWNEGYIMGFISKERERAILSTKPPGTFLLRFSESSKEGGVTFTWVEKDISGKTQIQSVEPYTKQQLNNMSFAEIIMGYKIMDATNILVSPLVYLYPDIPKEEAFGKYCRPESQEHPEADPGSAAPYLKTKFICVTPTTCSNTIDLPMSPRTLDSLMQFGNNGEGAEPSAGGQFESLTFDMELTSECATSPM
Chain of Estrogen receptor (Homo sapiens) (P03372 whole entry, looked up, the tested form may be a part): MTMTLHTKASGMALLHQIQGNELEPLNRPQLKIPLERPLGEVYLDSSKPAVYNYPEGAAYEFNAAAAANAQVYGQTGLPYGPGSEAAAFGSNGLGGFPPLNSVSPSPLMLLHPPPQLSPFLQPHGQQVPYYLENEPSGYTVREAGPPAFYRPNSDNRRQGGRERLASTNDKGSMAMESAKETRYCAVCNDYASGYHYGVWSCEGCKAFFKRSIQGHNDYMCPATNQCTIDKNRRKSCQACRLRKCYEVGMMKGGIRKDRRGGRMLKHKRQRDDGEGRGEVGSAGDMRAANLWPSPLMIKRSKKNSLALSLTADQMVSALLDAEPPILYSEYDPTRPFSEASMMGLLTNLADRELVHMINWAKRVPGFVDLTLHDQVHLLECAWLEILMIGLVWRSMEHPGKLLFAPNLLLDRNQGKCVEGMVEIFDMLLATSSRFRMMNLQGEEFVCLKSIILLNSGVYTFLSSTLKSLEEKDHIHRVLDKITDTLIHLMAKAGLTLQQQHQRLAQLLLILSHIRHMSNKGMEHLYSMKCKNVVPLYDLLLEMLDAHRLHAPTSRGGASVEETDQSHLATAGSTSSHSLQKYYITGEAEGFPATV
Chain of X-box-binding protein 1 (Homo sapiens) (P17861 whole entry, looked up): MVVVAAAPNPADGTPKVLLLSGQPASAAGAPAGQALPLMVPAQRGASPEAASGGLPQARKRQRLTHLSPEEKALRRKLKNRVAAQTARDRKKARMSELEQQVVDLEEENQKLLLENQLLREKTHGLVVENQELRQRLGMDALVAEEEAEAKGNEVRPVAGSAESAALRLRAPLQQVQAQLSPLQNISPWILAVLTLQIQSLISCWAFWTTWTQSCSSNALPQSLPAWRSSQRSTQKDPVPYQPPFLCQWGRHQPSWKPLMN
Chain of Glucocorticoid receptor (Homo sapiens) (P04150 whole entry, looked up, the tested form may be a part): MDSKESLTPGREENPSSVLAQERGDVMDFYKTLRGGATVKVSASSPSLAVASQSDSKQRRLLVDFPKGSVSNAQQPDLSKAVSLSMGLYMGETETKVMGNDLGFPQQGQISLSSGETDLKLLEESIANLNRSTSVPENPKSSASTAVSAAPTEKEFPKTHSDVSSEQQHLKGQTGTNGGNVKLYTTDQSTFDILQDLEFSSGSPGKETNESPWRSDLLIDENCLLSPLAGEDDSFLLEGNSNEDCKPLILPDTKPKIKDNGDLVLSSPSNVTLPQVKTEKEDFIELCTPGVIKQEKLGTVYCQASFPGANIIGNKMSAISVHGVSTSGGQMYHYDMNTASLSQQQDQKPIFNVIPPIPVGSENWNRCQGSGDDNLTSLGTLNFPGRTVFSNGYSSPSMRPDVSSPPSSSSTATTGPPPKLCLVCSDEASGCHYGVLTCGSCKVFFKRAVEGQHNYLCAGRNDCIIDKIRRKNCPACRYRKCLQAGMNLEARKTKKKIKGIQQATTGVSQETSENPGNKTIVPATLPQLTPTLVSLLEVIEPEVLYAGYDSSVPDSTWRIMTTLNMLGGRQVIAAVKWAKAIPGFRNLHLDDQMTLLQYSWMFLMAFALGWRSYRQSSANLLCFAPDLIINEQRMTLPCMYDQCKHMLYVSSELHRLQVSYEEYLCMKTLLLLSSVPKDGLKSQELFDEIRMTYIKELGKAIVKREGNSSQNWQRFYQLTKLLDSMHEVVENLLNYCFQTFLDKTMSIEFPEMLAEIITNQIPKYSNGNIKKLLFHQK
Chain of Nuclear receptor subfamily 1 group I member 3 (Homo sapiens) (Q14994 whole entry, looked up, the tested form may be a part): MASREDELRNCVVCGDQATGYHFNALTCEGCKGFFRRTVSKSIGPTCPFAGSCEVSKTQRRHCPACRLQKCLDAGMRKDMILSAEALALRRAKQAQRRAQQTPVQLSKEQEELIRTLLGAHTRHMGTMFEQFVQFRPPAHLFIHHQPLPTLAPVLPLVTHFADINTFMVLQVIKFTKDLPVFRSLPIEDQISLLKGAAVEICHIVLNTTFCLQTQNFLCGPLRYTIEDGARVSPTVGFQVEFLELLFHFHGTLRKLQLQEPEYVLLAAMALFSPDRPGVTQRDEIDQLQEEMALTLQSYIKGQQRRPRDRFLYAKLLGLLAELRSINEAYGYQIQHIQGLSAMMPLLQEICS
Chain of Steroid hormone receptor ERR1 (Homo sapiens) (P11474 whole entry, looked up, the tested form may be a part): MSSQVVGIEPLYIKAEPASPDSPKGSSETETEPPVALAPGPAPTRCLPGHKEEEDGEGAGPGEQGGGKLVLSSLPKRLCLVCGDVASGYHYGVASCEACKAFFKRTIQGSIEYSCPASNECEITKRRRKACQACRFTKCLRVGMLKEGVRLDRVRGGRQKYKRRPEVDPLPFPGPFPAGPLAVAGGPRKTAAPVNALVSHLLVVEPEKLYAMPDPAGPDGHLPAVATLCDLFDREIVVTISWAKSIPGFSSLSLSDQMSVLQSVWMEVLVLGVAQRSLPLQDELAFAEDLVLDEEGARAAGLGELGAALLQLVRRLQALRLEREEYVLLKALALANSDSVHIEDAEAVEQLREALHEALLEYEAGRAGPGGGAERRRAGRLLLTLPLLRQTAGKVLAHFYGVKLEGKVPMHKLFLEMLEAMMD
Chain of Estrogen-related receptor gamma (Homo sapiens) (P62508 whole entry, looked up, the tested form may be a part): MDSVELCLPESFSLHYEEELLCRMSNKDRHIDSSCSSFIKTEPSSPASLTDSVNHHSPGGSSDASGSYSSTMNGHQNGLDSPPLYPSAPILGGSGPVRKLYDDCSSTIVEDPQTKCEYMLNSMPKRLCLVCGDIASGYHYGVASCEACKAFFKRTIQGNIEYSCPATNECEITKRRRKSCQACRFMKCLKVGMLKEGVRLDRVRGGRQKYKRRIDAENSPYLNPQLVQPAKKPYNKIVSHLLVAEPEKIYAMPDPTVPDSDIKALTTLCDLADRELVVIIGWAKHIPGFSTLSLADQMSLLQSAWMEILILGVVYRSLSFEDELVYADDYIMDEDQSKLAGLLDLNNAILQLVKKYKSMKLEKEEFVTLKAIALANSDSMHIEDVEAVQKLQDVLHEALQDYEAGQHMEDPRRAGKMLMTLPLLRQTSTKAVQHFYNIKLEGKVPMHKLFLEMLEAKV

Consider `O=C(C=C(O)C(F)(F)F)C(F)(F)F`, for which, in [1], the AC50 was 99 µM (active). In addition, the result in assay [2], in [3], in assay [4], in [5], in assay [6] and in assay [7] was inactive. Further, the outcome in [8], in assay [9], in assay [10], in assay [11], in assay [12] and in assay [13] was inactive. In addition, the compound was called inactive in assay [14], in [15], in assay [16] and in assay [17].

As to `CCOC(=O)c1nc(C(Cl)(Cl)Cl)n(-c2ccc(Cl)cc2Cl)n1`, the AC50 in [1] is 2.06 µM (active); in assay [3], 167 µM (active); in assay [5] it was 54.6 µM (active); in assay [6], 27.7 µM (active); in [8], 173 µM (active); in [10], 118 µM (active). The AC50 in assay [11] was 27.8 µM (active); in assay [18], 25.7 µM (active); in assay [14] it was 178 µM (active). Further, the result in assay [2], in assay [4], in [7], in assay [9], in assay [12] and in [16] was inactive.

On to `CCc1cccc(CC)c1N(COC)C(=O)CS(=O)(=O)O`, for which the values for the AC50 in assay [1] and in assay [12] were 3.8 µM (active) and 5.6 µM (active), respectively. The result in assay [2], in [3], in assay [4], in assay [5], in assay [6] and in assay [7] was inactive. Moreover, the compound was classed as inactive in [8], in assay [9], in [10], in assay [11], in assay [18] and in [14]. The result in [15], in assay [16], in assay [19] and in assay [17] was inactive.

In the case of `Cc1ccc(N=Nc2c(O)ccc3ccccc23)c(C)c1`, the AC50 in assay [1] is 2.81 µM (active); in [12], 2.55 µM (active); in [18] it was 6.5 µM (active). The compound was classed as inactive in [2], in assay [3], in assay [4], in assay [5], in assay [6] and in assay [7]. The outcome in [8], in assay [10], in assay [11], in assay [20], in assay [14] and in [15] was inactive.

One may read the AC50 as the midpoint of the concentration-response curve, whichever way the signal moves.

Source of the values: PubChem BioAssay (EPA / NIEHS).
